Molecules are shown by their SMILES. The whole screen tested about 9,900 compounds, of which about 90 (0.9%) were called active. Roughly 2% stayed inconclusive and do not appear here.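 Rule for the calls: active = mean normalized replicate activity at least 50 and at least half of replicates each reaching 50; inconclusive = only one of the two criteria met; inactive = neither criterion met.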 For the sample, actives were picked, then their nearest neighbours and some compounds at random.

A word on the inhibition: it is the change of the read-out against control, counted positive when it falls.

The nature of this experiment: reduction of CTGF mRNA in DLD1 cells – DLD1 colon cancer cells, RT-qPCR, single point, primary screen (AID 743449).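 Note: 0% = neutral control wells and 100% = dasatinib control wells; higher means stronger suppression of CTGF expression like dasatinib.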 As to conditions: 24 h, at 12.5 µM, active compounds read high. In general terms: Quantitative PCR measures a nucleic acid by following its amplification.
In the case of `COc1ccccc1CN1[C@@H]2c3ccc(C4=CCCC4)c(=O)n3C[C@H]1[C@H](CO)[C@H]2C(=O)N(C)C`, the inhibition is 2.56% (inactive). For `O=C(C[C@@H]1C=C[C@H](NC(=O)c2cnccn2)[C@H](CO)O1)NCc1ccccc1F`, the inhibition is 7.69% (inactive). As for `COc1ccc2c3c([nH]c2c1)[C@H](CO)NCC31CN(C(=O)Nc2c(C)noc2C)C1`, the figure is -10.8% (inactive). Take `CCCNC(=O)N(C)C[C@H]1[C@H](c2ccccc2)[C@@H](CO)N1C(=O)c1ccccc1`: the inhibition is 13.1% (inactive). With `C[C@@H]1CN([C@H](C)CO)C(=O)c2ccccc2-c2ccccc2CO[C@H]1CN(C)C(=O)[C@@H]1CCCN1C`, the inhibition was 3.47% (inactive). Turning to `CS(=O)(=O)N1CC(=O)N2[C@H](CO)[C@@H](c3ccc(C#Cc4ccc(F)cc4)cc3)[C@H]2C1`, the inhibition is 43.4% (inactive). The result for `C[C@H]1CN([C@@H](C)CO)C(=O)c2ccccc2-c2ccccc2CO[C@H]1CN(C)Cc1cccc2c1OCCCO2` reads 24% (inactive); that for `O=C(Nc1ccc2c(c1)[C@H]1C[C@@H](CC(=O)N3CCc4ccccc4C3)O[C@@H](CO)[C@H]1O2)c1ccc2c(c1)OCO2`, 61.8% (active); that for `COc1cccc(S(=O)(=O)N[C@H]2CC[C@@H](CC(=O)NC3Cc4ccccc4C3)O[C@H]2CO)c1`, 0.76% (inactive). Turning to `COc1ccc(C#Cc2ccc3c(c2)[C@H]2[C@H](CCN2S(=O)(=O)c2ccccc2C)[C@@H](CO)N3C)cc1`, the inhibition was -15.4% (inactive). For the compound `COc1ccc(S(=O)(=O)N(C)C[C@@H]2Oc3c(NC(=O)c4nc5ccccc5s4)cccc3C(=O)N([C@H](C)CO)C[C@H]2C)cc1`, the inhibition is 9.74% (inactive). `O=C([C@H]1[C@H](CO)[C@H]2Cn3c(ccc(-c4ccc(F)cc4)c3=O)[C@H]2N1Cc1cocn1)N1CCCCC1`: the inhibition is 53.6% (active).

As for `COc1ccccc1NC(=O)N[C@H]1CC[C@H](CCNS(=O)(=O)c2ccc(Cl)cc2)O[C@@H]1CO`, the inhibition is 8.99% (inactive).

As for `COc1ccc(NC(=O)N[C@H]2CC[C@H](CCNC(=O)CN3CCOCC3)O[C@H]2CO)cc1`, the inhibition is -23.1% (inactive). In the case of `O=C(Nc1ccc2c(c1)[C@@H]1C[C@@H](CC(=O)N3CCc4ccccc4C3)O[C@H](CO)[C@@H]1O2)c1ccc2c(c1)OCO2`, the inhibition was 21.2% (inactive). As for `COCc1cn(CC[C@@H]2CC[C@@H](NC(=O)Nc3c(C)noc3C)[C@@H](CO)O2)nn1`, the figure is 4.39% (inactive). With `O=C(Cc1cccnc1)N1[C@H](CNCC2CCC2)[C@H](c2ccccc2)[C@@H]1CO`, the inhibition is -21.2% (inactive).

Consider `CCS(=O)(=O)Nc1ccc2c(c1)C(=O)N(C)[C@@H]1CC[C@H](CC(=O)N3CCN(C)CC3)O[C@H]1CO2`, for which the inhibition was 0.381% (inactive).

Take `C[C@H](CO)N1C[C@H](C)[C@@H](CN(C)C(=O)Nc2ccc3c(c2)OCO3)Oc2c(NC(=O)c3nc4ccccc4s3)cccc2C1=O`: the inhibition is 46.6% (inactive). For `C[C@H]1CN([C@@H](C)CO)C(=O)c2cc(C#Cc3ccccc3)cnc2O[C@H]1CN(C)C(=O)c1ccccc1`, the inhibition was 65.3% (active). With `CO[C@@H]1CN(C)C(=O)c2cc(NS(=O)(=O)c3ccccc3C)ccc2OC[C@@H](C)N(S(=O)(=O)c2ccccc2)C[C@H]1C`, the inhibition is 75.2% (active). For `COc1cccc(C(=O)Nc2ccc3c(c2)C(=O)N(C)[C@@H]2CC[C@H](CC(=O)N[C@@H](C)c4ccccc4)O[C@@H]2CO3)c1`, the inhibition was -43.4% (inactive).

Take `C[C@@H]1CC=CC[C@@H](c2cccc(Cl)c2)NC(=O)[C@H](Cc2ccccc2)N(C)C(=O)c2ccccc2O1` (mixture of isomers): the inhibition was 50.4% (active).

For the compound `Cc1cc(C(=O)Nc2ccc3c(c2)C(=O)N(C)[C@@H]2CC[C@@H](CC(=O)O)O[C@H]2CO3)no1`, the inhibition was 8.49% (inactive). In the case of `O=S(=O)(c1ccccc1)N1CCCCN2[C@H](C1)[C@@H](c1ccc(C#CC3CCCC3)cc1)[C@@H]2CO`, the inhibition was 50.5% (active). In the case of `O=C(Nc1ccc2c(c1)[C@H]1C[C@H](CC(=O)N3CCc4ccccc4C3)O[C@H](CO)[C@H]1O2)c1ccc2c(c1)OCO2`, the inhibition was 17% (inactive). Take `O=C(c1cccc(F)c1)N1CCCCN2[C@@H](CO)[C@H](c3ccc(C#CC4(O)CCCC4)cc3)[C@@H]2C1`: the inhibition was 68.7% (active).

Turning to `COc1ccc2c3c([nH]c2c1)[C@H](CO)N(C(=O)c1ccccn1)CC31CCN(S(C)(=O)=O)CC1`, the inhibition is -21.9% (inactive). The result for `CS(=O)(=O)N1[C@@H](C#N)[C@H](c2ccc(C#Cc3cccc(F)c3)cc2)[C@@H]1CO` reads -161% (inactive). As for `O=C(C[C@@H]1CC[C@H]2[C@@H](COC[C@H](O)CN2C(=O)Nc2ccc(Cl)cc2)O1)NCC1CCCCC1`, the figure is 4.31% (inactive); as for `C[C@@H]1CCCCO[C@@H](CN(C)Cc2ccc(C(=O)O)cc2)[C@H](C)CN([C@H](C)CO)C(=O)c2cc(N(C)C)ccc2O1`, -3.21% (inactive).

As to `CS(=O)(=O)N1[C@@H](CO)[C@@H](c2ccccc2)C12CN(Cc1cc(F)ccc1F)C2`, the inhibition was 2.97% (inactive).

With `C[C@@H]1CN([C@H](C)CO)C(=O)CCCn2nncc2CO[C@H]1CN(C)Cc1cccc(C(F)(F)F)c1`, the inhibition is 20.5% (inactive).

Turning to `COCC(=O)NC[C@@H]1[C@@H](c2ccccc2)[C@H](CO)N1C(=O)c1ccccc1`, the inhibition is 19.2% (inactive). With `C[C@@H]1CN([C@@H](C)CO)C(=O)c2c(c3ccccc3n2C)-c2ccccc2CO[C@H]1CN(C)S(=O)(=O)c1ccc([N+](=O)[O-])cc1`, the inhibition was 7.85% (inactive). Take `CCNC(=O)[C@@H]1[C@@H](CO)[C@@H]2Cn3c(cccc3=O)[C@H]1N2C(=O)Nc1cc(F)ccc1F`: the inhibition was -43% (inactive).

Take `COc1ccc(S(=O)(=O)Nc2ccc3c(c2)C(=O)N([C@H](C)CO)C[C@H](C)[C@@H](CN(C)S(=O)(=O)c2ccc(Cl)cc2)OCCCC[C@H](C)O3)cc1`: the inhibition is -8.83% (inactive). On to `Cc1noc(C)c1NC(=O)N(C)C[C@@H]1OCc2ccccc2-c2c(n(C)c3ccccc23)C(=O)N([C@H](C)CO)C[C@@H]1C`, for which the inhibition was -14.8% (inactive).

The values are drawn from PubChem BioAssay AID743449 (Broad Institute, 2014).
